# Assay results reported in PubChem BioAssay.
# Values without a mark were called inactive. The source made the active and inactive calls. Cut-off read from the data, not from the text of the source, unless noted: active = inhibition above about 33%; inactive = the rest.
# What was measured:
# [1] = StAR promoter reporter inhibitors, counter-screen for LRH-1 inverse agonist project, cell-based, luminescence, high throughput (AID 651611; in the data active = inhibition above about 28%); settings: StAR promoter luciferase reporter counterscreen, at 3.6 µM, hits give high values
# [2] = biological target: Nuclear receptor subfamily 5 group A member 2 (Homo sapiens) (UniProt O00482); experiment: LRH-1 (NR5A2) inverse agonists, retest, confirmation, cell-based, luminescence (AID 651613; in the data active = inhibition above about 42%;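 note: HEK293T cells co-transfected with LRH-1 and StAR promoter luciferase reporter; 0% = vehicle wells and 100% = parental cells lacking receptor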); settings: cell-based LRH-1 luciferase reporter, inverse agonism; at 3.6 µM; hits give high values
# Sequence of Nuclear receptor subfamily 5 group A member 2 (Homo sapiens) (O00482 whole entry, looked up): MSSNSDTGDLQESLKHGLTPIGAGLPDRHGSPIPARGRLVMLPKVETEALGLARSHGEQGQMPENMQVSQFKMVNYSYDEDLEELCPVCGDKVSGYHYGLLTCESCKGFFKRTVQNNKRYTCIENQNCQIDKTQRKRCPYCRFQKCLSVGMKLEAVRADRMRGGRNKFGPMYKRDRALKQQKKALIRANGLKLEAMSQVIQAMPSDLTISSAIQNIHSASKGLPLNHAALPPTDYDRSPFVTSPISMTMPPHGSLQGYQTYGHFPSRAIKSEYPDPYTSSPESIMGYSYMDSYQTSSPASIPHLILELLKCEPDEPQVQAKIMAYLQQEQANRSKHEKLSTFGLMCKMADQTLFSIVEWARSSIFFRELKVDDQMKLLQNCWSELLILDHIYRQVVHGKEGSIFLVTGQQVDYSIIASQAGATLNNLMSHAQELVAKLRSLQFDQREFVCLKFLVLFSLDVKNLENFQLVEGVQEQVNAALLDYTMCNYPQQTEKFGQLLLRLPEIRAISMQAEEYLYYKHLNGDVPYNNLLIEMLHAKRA
# [3] = biological target: Steroidogenic factor 1 (Homo sapiens) (UniProt Q13285); experiment: SF1 (NR5A1) inverse agonists, counter-screen for LRH-1 inverse agonist project, cell-based, luminescence, high throughput (AID 651614; in the data active = inhibition above about 44%;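 note: cells cotransfected with StAR promoter reporter and SF1 expression vector; 0% = vehicle on cells with receptor and 100% = vehicle on cells lacking receptor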); settings: cell-based SF1 luciferase reporter, at 3.6 µM, hits give high values
# Sequence of Steroidogenic factor 1 (Homo sapiens) (Q13285 whole entry, looked up, the tested form may be a part): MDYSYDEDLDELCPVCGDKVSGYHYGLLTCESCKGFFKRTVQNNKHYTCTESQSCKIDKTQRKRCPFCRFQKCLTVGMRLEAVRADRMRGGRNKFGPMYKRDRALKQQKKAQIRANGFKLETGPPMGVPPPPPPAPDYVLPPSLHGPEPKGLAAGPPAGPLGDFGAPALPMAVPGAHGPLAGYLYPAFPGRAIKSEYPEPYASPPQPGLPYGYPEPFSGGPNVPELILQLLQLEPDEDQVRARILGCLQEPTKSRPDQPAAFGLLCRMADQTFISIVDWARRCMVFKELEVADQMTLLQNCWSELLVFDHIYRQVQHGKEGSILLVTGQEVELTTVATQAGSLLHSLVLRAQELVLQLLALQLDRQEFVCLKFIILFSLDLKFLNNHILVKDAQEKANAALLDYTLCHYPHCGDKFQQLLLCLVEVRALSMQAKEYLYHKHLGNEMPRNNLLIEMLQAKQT
# [4] = VP16 transactivation reporter inhibitors, counter-screen for LRH-1 inverse agonist project, cell-based, luminescence, high throughput (AID 651615); settings: Gal4-VP16 luciferase reporter cells, at 3.6 µM, hits give high values
SMILES,inhibition [1],inhibition [2],inhibition [3],inhibition [4]
O=C(Nc1ccc(Cc2ccncc2)cc1)c1ccc([N+](=O)[O-])o1,16.6%,55.5% (active),63.6% (active),-16.8%
CC(=O)N1CCN(c2cc(N3CCCC3)c(F)cc2[N+](=O)[O-])CC1,2.68%,57.4% (active),48.7% (active),-0.47%
COc1ccccc1-n1c(SCC(=O)Nc2ccc(Cl)cc2)nc(O)c(Cc2ccccc2)c1=O,16.2%,55.1% (active),56% (active),0.94%
COc1cc(C2CC(=O)c3c([nH]c(C(=O)OCCOC(C)C)c3C)C2)cc(OC)c1OC (configuration not stated),24.2%,40%,56.8% (active),43.3% (active)
Cc1cc(/C=N/NC(N)=S)c(C)n1-c1ccc(Cl)c(Cl)c1,7.41%,44.5% (active),39.2%,22.5%
CCC(C)(C)n1nnnc1CN1CCC(O)(c2cccc(C(F)(F)F)c2)CC1,8.87%,41.6% (active),57.2% (active),-2.12%
COc1ccc2c(c1)/C(=C/c1cc(OC)c(OC)c(OC)c1)C(=O)N2,52% (active),51% (active),48.2% (active),41.6% (active)
CC(=O)c1ccc(NC(=O)COc2ccccc2C(=O)Nc2ccccc2)cc1,5.25%,54.9% (active),45.9% (active),-21.9%
CC1(C)Cc2c(sc3nc(SCC(=O)NCc4ccco4)n(-c4ccccc4)c(=O)c23)CS1,14%,41.6% (active),40.7%,4.77%
CCN(Cc1ccccc1)c1ccc(/C=N/NC(=O)c2cccc(S(=O)(=O)N3CCOCC3)c2)cc1,24.6%,66.8% (active),62.3% (active),28%
Cc1ccc2c(c1)N(C)/C(=C/c1cccc[n+]1C)S2,28% (active),61.8% (active),64% (active),67% (active)
CCOc1cc(/C=C2/C(=N)N3OC(C)=CC3=NC2=O)ccc1OCCOc1ccccc1,5.5%,46% (active),32.2%,-12.2%
COc1ccc(OCc2nnc3n2N=C(c2ccc(C)cc2)CS3)cc1,-0.29%,26.3%,28.9%,-1.91%
Cc1c(C(C)C)c(=O)n(-c2ccc(S(=O)(=O)NC3CCCCC3)cc2)n1C,23.7%,60.6% (active),62.1% (active),47.9% (active)
COc1ccc(C(=O)C(C)Oc2cccc(NC(=O)c3cccc([N+](=O)[O-])c3)c2)cc1 (configuration not stated),1.27%,35.4%,44.1% (active),-5.28%
CC(=O)Nc1ccc(NC(=O)CSc2nc(N)c(NC(=O)c3ccco3)c(=O)[nH]2)cc1,13.1%,51.4% (active),48.4% (active),-7.2%
CCOc1ccc(CCNC(=O)COC(=O)c2cccnc2OCC)cc1OCC,2.1%,53.3% (active),48.7% (active),0.35%
COc1ccc(NC(=O)CSC2=C(C#N)C(c3ccco3)C3=C(CCCC3=O)N2)c(OC)c1 (configuration not stated),14%,55.5% (active),52.5% (active),-14.7%
c1ccc2c(c1)CC1(CCCC1)n1nnnc1-2,5.24%,52.2% (active),42.5%,-5.69%
S=C(NCCc1ccccc1)Nc1cccc2cnccc12,-5.25%,45.1% (active),47.5% (active),42.3% (active)
COc1ccc(Br)cc1/C=C/C(=O)c1ccc(NC(C)=O)cc1,81.4% (active),95% (active),94.5% (active),85.4% (active)
Clc1ccccc1-c1nc(N/N=C/c2cccnc2)c2ccccc2n1,6.03%,52.3% (active),53.3% (active),-7.84%

SMILES,inhibition [1],inhibition [2],inhibition [3],inhibition [4]
Cc1nn(Cc2ccc(Cl)cc2)c(C)c1NC(=O)c1cc(C(C)C)on1,16.2%,44.9% (active),64.8% (active),16%
O=C(COc1ccc(S(=O)(=O)N2CCCC2)cc1Cl)NCc1ccc2c(c1)OCO2,26.1%,34%,32.6%,2.14%
COC(=O)c1ccc(NC(=O)CSc2nn3c(=O)c(C)nnc3s2)cc1,5.82%,61.3% (active),56.4% (active),-11.6%
O=C(Nc1cc(-c2nc3ncccc3o2)ccc1Cl)c1ccc([N+](=O)[O-])o1,15.3%,52.2% (active),53.2% (active),-25.6%
O=c1[nH]c2cc3ccccc3cc2nc1-c1nnnn1C1CCCC1,33.8% (active),33.4%,44.6% (active),8.72%
O=C(N/N=C/c1ccc(Sc2ccccn2)o1)c1cccc([N+](=O)[O-])c1,-2.81%,44.3% (active),40%,10.4%
COc1cc(C2c3cc4c(cc3OC(Nc3ccc(C(=O)O)cc3)C2C)OCO4)cc(OC)c1OC (configuration not stated),44.5% (active),49.7% (active),60.9% (active),26.4%
CS(=O)(=O)N1CCCC(c2nc(-c3ccc(S(=O)(=O)NCc4ccccc4)cc3)no2)C1 (configuration not stated),-1.45%,54.5% (active),52.7% (active),37.8% (active)
Fc1ccc(Br)cc1SCCc1ccncc1,1.89%,45.7% (active),34.9%,-2.36%
Cc1cc(Br)ccc1NC(=O)CN1C(=O)C2CC=CCC2C1=O (configuration not stated),7.07%,61.7% (active),44.1% (active),-7.81%
CC(C)C(=O)Nc1ccc(C(=O)CN2C(=O)NC3(CCOc4ccccc43)C2=O)cc1 (configuration not stated),8.93%,37.1%,36.7%,7.98%
Cc1ccc(NC(=O)c2ccc([N+](=O)[O-])o2)c(C)c1,11.1%,54.7% (active),54.6% (active),-6.21%
Cc1nc2ccccc2n1Cc1ccc(Cl)cc1,8.73%,56.1% (active),54.1% (active),47% (active)
O=C1c2cc(F)ccc2-n2c1nc1ccccc1c2=O,50.5% (active),72.4% (active),73.9% (active),67.9% (active)
O=Cc1ccc2c(c1)CCN2Cc1ccccc1,4.56%,56.6% (active),55.7% (active),-34.1%
CCN(CC)C1=CC(=O)OC12CCCCC2,2.42%,51.2% (active),48.7% (active),-9.57%
CCn1c(SCC(=O)Nc2ccc(Cl)cc2)nnc1C1CC1,14%,50.6% (active),50% (active),6.77%
O=C(CSc1nc2ccccc2c(=O)n1-c1ccc(F)cc1)Nc1ccc(N2CCOCC2)cc1,2.2%,29.5%,25.7%,6.2%
CC(=O)Nc1cc(-c2cccc(F)c2)cn2c(-c3ccc(S(C)(=O)=O)cc3)cnc12,8.88%,50.2% (active),54.6% (active),-14.3%
COc1ccc(NC(=O)CN2C(=O)NC3(CCCC3)C2=O)cc1Cl,2.83%,54.6% (active),60.6% (active),-7.78%
O=C(NC1CCCC(C(F)(F)F)C1)c1ccc([N+](=O)[O-])o1 (configuration not stated),15.8%,65.4% (active),63% (active),-1.15%
